Reference: PubChem BioAssay (NCATS)
Inconclusive results are not listed. A call without a number means that no potency is given here. Activity calls are given as the source filed them. Unless noted, calls come from the whole dose curve; as a rule, active = well fitted cell-killing curve with a large enough effect; inconclusive = small, poorly fitted or top-dose-only effect; inactive = flat fitted curve, though single readings scatter.

Assays:
[1] = Cell Viability - LYMP2-025 (AID 976);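 note: series mostly up to about 92 µM; cells exposed to compound for 24 h at 37 °C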
Method in brief: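 Luminescent ATP readout after 24 hr treatment of a human lymphoblastoid line (LYMP2-025, 2500 cells/well, 37 C). Reagent developed 30 min at room temperature; AC50 fitted with the Hill equation.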

[2] = Cell Viability - LYMP2-006 (AID 978);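 note: series mostly up to about 92 µM; cells exposed to compound for 24 hours; nearly all actives have a fitted effect of over 60% in size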
Method in brief: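 Concentration-dependent loss of intracellular ATP in a human lymphoblastoid line after 24 hr treatment at 37 C was measured by CellTiter-Glo luminescence, with AC50 values obtained from standard Hill-equation modelling.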

[3] = Cell Viability - LYMP2-007 (AID 979);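 note: cells exposed to compound for 24 h before reading; nearly all actives have a fitted effect of over 60% in size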
Method in brief: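 Measured via luciferase-based ATP quantitation: lymphoblastoid cells, 24 hr compound exposure at 37 C, AC50 from Hill fits.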

[4] = Cell Viability - LYMP2-008 (AID 980);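 note: cells exposed to compound for 24 h at 37 °C; nearly all actives have a fitted effect of over 60% in size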
Method in brief: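 Measured: ATP-dependent luminescence, proportional to viable cell number, in human lymphoblastoid cells treated 24 hr with compound in complete culture medium. Values are AC50s from Hill-equation modelling of qHTS titrations.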

[5] = Cell Viability - LYMP2-010 (AID 981);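 note: cells exposed to compound for 24 hours at 37 °C; nearly all actives have a fitted effect of over 55% in size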
Method in brief: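 This 24 hr viability screen uses LYMP2-010 lymphoblastoid cells, quantifies ATP via luciferase luminescence, and derives AC50 from Hill fits of qHTS concentration-response data.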

[6] = Cell Viability - LYMP2-012 (AID 982);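 note: cellular ATP by luciferase luminescence where a drop means cytotoxicity; cells exposed to compound for one day before reading; nearly all actives have a fitted effect of over 55% in size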
[7] = Cell Viability - LYMP2-018 (AID 985); note: nearly all actives have a fitted effect of over 50% in size
Method in brief: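 In this qHTS viability assay, cells are treated for 24 hr and cellular ATP is quantified by luciferase-based luminescence, with tetraoctylammonium bromide as positive control.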

[8] = Cell Viability - LYMP2-020 (AID 986);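 note: series mostly up to about 92 µM; cells exposed to compound for 24 h at 37 °C; nearly all actives have a fitted effect of over 55% in size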
Method in brief: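 Cells at 2500 per well receive a 24 hr compound exposure at 37 C. Viability is measured as ATP-dependent luciferase luminescence, with AC50 modeled from qHTS concentration-response curves.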

[9] = Cell Viability - LYMP2-022 (AID 987); note: nearly all actives have a fitted effect of over 55% in size
Method in brief: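 In this qHTS cytotoxicity screen, compound titrations were incubated 24 hr at 37 C with human lymphoblastoid cells in complete medium. Luciferase-based ATP luminescence provided the viability signal.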

[10] = Cell Viability - LYMP2-024 (AID 988); note: nearly all actives have a fitted effect of over 60% in size
Method in brief: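 Cells at 2500 per well received compound for 24 hr after a 5 hr settling period. Viability was scored by CellTiter-Glo luminescence, with AC50 from Hill fits.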

[11] = Cell Viability - LYMP2-026 (AID 989);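 note: cells exposed to compound for 24 h at 37 °C; nearly all actives have a fitted effect of over 50% in size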
Method in brief: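 Acute toxicity screen in complete culture medium, with 24 hr compound exposure at 37 C. Viability read as cellular ATP via luciferase reaction, with tetraoctylammonium bromide (6.4pM to 92 uM) as positive control.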

[12] = Cell Viability - LYMP1-002 - Assay at 40 hr (AID 994); note: nearly all actives have a fitted effect of over 60% in size
Method in brief: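 Concentration-dependent ATP loss after 40 hr treatment at 37 C defined toxicity; AC50 values were obtained by fitting the standard Hill equation.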

[13] = qHTS Assay for Identification of Small Molecule Inducers of Hypoxia Response (AID 2120; active = well fitted curve in the direction sought with a large enough effect in the signal ratio, with a control signal flat, not every such curve was filed as active; the % refers to the signal ratio)
Method in brief: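 HRE-bla ME-180, 2500 cells/well, 0.5% dialyzed FBS medium; cpd titration, 17 h 37 degrees C; CCF4 2.5 h RT; Ex 405, Em 460/530 ratio -> %Activity, AC50.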

[14] = target: Estrogen receptor (Homo sapiens) (UniProt P03372); assay: qHTS assay for small molecule antagonists of estrogen receptor alpha signaling (AID 588513; active = well fitted curve in the direction sought with a large enough effect in the signal ratio, with a control signal flat, not every such curve was filed as active; the % refers to the signal ratio)
Estrogen receptor (Homo sapiens), sequence (P03372 whole entry, looked up): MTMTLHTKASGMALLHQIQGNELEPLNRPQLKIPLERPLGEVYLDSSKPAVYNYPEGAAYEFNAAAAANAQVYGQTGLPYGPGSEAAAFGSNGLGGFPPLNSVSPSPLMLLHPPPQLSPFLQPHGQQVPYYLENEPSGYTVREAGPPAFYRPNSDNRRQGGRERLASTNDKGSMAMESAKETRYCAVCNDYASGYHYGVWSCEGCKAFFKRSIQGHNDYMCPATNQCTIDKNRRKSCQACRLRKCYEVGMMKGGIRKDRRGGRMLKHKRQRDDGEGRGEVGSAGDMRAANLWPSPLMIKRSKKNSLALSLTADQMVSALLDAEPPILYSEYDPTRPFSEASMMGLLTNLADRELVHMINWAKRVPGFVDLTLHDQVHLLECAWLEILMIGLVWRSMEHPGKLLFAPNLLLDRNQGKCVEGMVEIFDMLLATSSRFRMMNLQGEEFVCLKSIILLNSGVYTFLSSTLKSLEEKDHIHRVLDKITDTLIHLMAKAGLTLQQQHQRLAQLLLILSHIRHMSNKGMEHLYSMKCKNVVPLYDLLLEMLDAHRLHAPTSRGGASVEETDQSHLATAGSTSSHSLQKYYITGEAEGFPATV
Method in brief: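 Cells were plated at 5000/well and incubated 4 h at 37 C. Compounds were added as 1:2 dilution series, duplicates. 17-beta-estradiol (0.5nM final) was added for 18 h before CCF4 detection.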

[15] = target: Bile acid receptor (Homo sapiens) (UniProt Q96RI1); assay: qHTS assay for small molecule antagonists of farnesoid X receptor signaling (AID 588526; calls by dose curve)
Bile acid receptor (Homo sapiens), sequence (Q96RI1 whole entry, looked up): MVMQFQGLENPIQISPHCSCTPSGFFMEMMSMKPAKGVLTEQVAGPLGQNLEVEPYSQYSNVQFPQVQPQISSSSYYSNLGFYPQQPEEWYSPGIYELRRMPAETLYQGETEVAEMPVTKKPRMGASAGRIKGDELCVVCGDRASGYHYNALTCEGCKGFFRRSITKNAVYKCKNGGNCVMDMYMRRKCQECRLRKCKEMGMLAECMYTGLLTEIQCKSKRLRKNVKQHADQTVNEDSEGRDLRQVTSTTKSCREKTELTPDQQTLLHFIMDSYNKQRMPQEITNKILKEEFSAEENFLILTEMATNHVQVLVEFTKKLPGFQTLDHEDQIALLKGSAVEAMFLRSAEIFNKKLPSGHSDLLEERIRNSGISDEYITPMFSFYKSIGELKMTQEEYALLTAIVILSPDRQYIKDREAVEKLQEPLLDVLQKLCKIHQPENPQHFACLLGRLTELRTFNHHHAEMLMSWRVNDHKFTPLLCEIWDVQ
Method in brief: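 Antagonist mode: titrated compounds tested against chenodeoxycholic acid stimulation (normalized to 50 uM CDCA and DMSO) in GeneBLAzer HEK293T cells for 16 h. Beta-lactamase read by CCF4 fluorescence; IC50 from Hill fits.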

[16] = target: Bile acid receptor (Homo sapiens) (UniProt Q96RI1); assay: qHTS assay for small molecule agonists of farnesoid X receptor signaling (AID 588527; calls by dose curve; note: series mostly up to about 77 µM); conditions: HEK293T FXR-UAS-bla, beta-lactamase ratio, 16 h; stronger effect = higher value
Method in brief: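 FXR-UAS-bla HEK293T cells (10% dialyzed FBS) preincubated 5-7 h at 37 C, then compounds at up to 92 uM for 16 h at 37 C. CCF4 beta-lactamase read-out after 2 h RT. Normalized to chenodeoxycholic acid (100 uM) and DMSO; Hill fit gave EC50 and efficacy.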

[17] = target: Peroxisome proliferator-activated receptor delta (Homo sapiens) (UniProt Q03181); assay: qHTS assay for small molecule agonists of peroxisome proliferator-activated receptor delta signaling (AID 588534; calls by dose curve)
Peroxisome proliferator-activated receptor delta (Homo sapiens), sequence (Q03181 whole entry, looked up): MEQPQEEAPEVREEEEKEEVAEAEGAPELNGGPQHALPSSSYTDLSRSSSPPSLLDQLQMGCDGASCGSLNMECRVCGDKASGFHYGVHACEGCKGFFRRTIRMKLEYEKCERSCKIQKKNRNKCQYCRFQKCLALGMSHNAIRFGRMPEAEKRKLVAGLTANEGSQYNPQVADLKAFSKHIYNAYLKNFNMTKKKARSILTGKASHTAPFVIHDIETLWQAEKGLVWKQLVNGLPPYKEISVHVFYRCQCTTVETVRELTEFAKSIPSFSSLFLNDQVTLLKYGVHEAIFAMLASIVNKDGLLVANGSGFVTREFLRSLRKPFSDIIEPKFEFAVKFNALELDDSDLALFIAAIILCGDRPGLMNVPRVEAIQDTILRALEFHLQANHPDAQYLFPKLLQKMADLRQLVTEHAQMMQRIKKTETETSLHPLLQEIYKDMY
Method in brief: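 EC50 and efficacy values derive from Hill fits of a concentration series in a beta-lactamase reporter cell assay. Exposure is 18 hrs at 37 C, with CCF4 fluorescence as the readout.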

[18] = qHTS assay for small molecule antagonists of peroxisome proliferator-activated receptor delta signaling (AID 588535; active = well fitted inhibition curve with a large enough effect in the signal ratio, with a control signal flat, not every such curve was filed as active; the % refers to the signal ratio;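 for max response: cells co-treated with a PPAR-delta agonist as stimulator during compound exposure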); conditions: HEK293T PPARd-UAS-bla, beta-lactamase FRET ratio, 18 h; 460 nm channel
Method in brief: (§1)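 Beta-lactamase reporter read-out (405 nm excitation, 460/530 nm emission) after CCF4 loading for 2 hrs at RT. HEK293T PPAR-delta-UAS-bla cells, 2% charcoal/dextran FBS, compounds for 18 hrs at 37 C. Hill fit gave IC50 and efficacy.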

[19] = target: Peroxisome proliferator-activated receptor delta (Homo sapiens) (UniProt Q03181); assay: as above
Method in brief: as §1

[20] = target: Peroxisome proliferator-activated receptor gamma (Homo sapiens) (UniProt P37231); assay: qHTS assay for small molecule agonists of peroxisome proliferator-activated receptor gamma signaling (AID 588536; active = well fitted curve in the direction sought with a large enough effect in the signal ratio, with a control signal flat, not every such curve was filed as active; the % refers to the signal ratio)
Peroxisome proliferator-activated receptor gamma (Homo sapiens), sequence (P37231 whole entry, looked up): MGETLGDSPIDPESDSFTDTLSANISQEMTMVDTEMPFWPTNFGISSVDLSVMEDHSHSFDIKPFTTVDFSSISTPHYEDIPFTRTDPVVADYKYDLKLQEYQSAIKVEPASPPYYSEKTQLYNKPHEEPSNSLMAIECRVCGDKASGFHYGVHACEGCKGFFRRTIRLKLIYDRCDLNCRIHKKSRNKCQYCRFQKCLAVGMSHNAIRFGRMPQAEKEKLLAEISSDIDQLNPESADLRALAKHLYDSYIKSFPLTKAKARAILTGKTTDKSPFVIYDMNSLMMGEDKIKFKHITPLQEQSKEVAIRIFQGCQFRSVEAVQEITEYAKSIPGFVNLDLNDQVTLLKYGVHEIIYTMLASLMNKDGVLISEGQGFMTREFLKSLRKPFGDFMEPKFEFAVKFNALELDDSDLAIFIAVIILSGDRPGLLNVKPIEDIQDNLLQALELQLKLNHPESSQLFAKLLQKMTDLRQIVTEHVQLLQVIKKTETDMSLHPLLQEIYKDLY
Method in brief: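 Cells were plated and held 6–6.5 h at 37 C, then compounds were added as a titration series. After a further 16 h, CCF4 dye was loaded for 2 h at room temperature and emission at 460/530 nm recorded.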

[21] = target: Vitamin D3 receptor (Homo sapiens) (UniProt P11473); assay: qHTS assay for small molecule antagonists of vitamin D receptor signaling (AID 588541; calls by dose curve;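 note: receptor activated by calcitriol during compound treatment; series mostly up to about 77 µM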)
Vitamin D3 receptor (Homo sapiens), sequence (P11473 whole entry, looked up): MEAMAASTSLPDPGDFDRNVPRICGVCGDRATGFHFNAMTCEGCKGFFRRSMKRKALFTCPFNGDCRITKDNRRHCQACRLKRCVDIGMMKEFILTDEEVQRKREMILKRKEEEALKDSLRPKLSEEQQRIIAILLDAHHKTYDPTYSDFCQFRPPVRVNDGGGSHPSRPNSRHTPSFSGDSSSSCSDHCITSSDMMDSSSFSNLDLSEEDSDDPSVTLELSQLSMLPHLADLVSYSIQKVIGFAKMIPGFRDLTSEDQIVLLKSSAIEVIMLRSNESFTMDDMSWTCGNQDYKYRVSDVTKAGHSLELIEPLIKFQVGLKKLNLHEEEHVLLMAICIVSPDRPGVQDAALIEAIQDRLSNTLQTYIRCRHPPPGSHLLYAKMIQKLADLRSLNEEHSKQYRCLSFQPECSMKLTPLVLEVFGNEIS
Method in brief: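 VDR-UAS-bla HEK293T cells in 2% charcoal-stripped FBS were stimulated with 1-alpha,25-dihydroxyvitamin D3 (3 nM final) plus compound for 16 h at 37 C. The beta-lactamase CCF4 readout was normalized to 50 nM agonist and DMSO, and Hill fits gave IC50.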

**Q.** With `CC(C)(COCC1CO1)COCC1CO1` (stereo unspecified) as the molecule, how does the Potency [1] read?
**A.** Its Potency is “inactive”.

**Q.** And the Potency [2]?
**A.** Its Potency is “inactive”.

**Q.** And the Potency [3]?
**A.** The Potency was “inactive”.

**Q.** And the Potency [4]?
**A.** The Potency was “inactive”.

**Q.** And the Potency [5]?
**A.** The Potency was “inactive”.

**Q.** What about the Potency [6] of the same molecule?
**A.** Its Potency is “inactive”.

**Q.** And the Potency [7]?
**A.** The Potency was “inactive”.

**Q.** And the Potency [8]?
**A.** The Potency was “inactive”.

**Q.** And the Potency [9]?
**A.** The Potency was “inactive”.

**Q.** And the Potency [10]?
**A.** The Potency was “inactive”.

**Q.** And the Potency [11]?
**A.** Its Potency is “inactive”.

**Q.** What about the Potency [12] of the same molecule?
**A.** Its Potency is “inactive”.

**Q.** What about the Potency [13] of the same molecule?
**A.** The Potency was “inactive”.

**Q.** And the Potency [14]?
**A.** Its Potency is “inactive”.

**Q.** And the outcome [15]?
**A.** The outcome was “inactive”.

**Q.** What about the activation [16] of the same molecule?
**A.** The activation was 1.49% (inactive).

**Q.** What about the outcome [17] of the same molecule?
**A.** The outcome was “inactive”.

**Q.** And the max response [18]?
**A.** Its max response is 0.207%.

**Q.** And the outcome [19]?
**A.** Its outcome is “inactive”.

**Q.** And the outcome [20]?
**A.** Its outcome is “inactive”.

**Q.** And the outcome [21]?
**A.** The outcome was “inactive”.
